# Several values for one entry are separate records, joined by “and”; a condition that tells them apart may be missing. Equal values may be shown once. Inconclusive results are not listed. Where a call stands in place of a potency, no number is given. Values without a mark were called inactive. Activity calls are given as the source filed them. Calls come from the whole dose curve; as a rule, active = well fitted curve in the direction sought with a large enough effect; inconclusive = small, poorly fitted or top-dose-only effect, or another doubt; inactive = no such curve, though single readings can be large; an effect the other way counts as inactive or inconclusive.
# How the values were obtained:
# [1] = test system: Zika virus NS2B-NS3 protease; test: Primary screen GU AMC qHTS for Zika virus inhibitors (AID 1347154); note: nearly all actives have a fitted effect of over 70% in size; note: potency is the fitted concentration of half-maximal effect
# In short: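 Unlinked Zika NS2B hydrophilic domain/NS3 protease domain noncovalent complex (25 nM final) in 10 mM Tris-HCl pH 8.0, 0.01% Tween 20, with AMC peptide substrate. Fluorescence (ex 340, em 450 nm) change over 15 min, room temperature; percent inhibition fitted to 4-parameter Hill equation.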
# [2] = test system: Zika virus NS2B-NS3 protease (unlinked); test: Optimization of GU AMC qHTS for Zika virus inhibitors: Unlinked NS2B-NS3 protease assay (AID 1347151); note: series mostly up to about 52 µM; nearly all actives have a fitted effect of over 80% in size
# In short: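 Fluorescence read-out (340 nm ex / 450 nm em) of AMC peptide cleavage, taken immediately and after 15 min at room temperature (~20% conversion). Enzyme was the unlinked NS2B–NS3 complex at 25 nM in Tris pH 8.0 buffer.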
# [3] = test system: Zika virus NS2B-NS3 protease (unlinked complex); test: Primary screen GU Rhodamine qHTS for Zika virus inhibitors: Unlinked NS2B-NS3 protease assay (AID 1347159); note: nearly all actives have a fitted effect of over 60% in size; note: potency is the fitted concentration of half-maximal effect
# Source text: Avindra Nath, Ph.D., National Institute of Neurological Disorders and Stroke (NINDS), Bethesda, MD
# Radhakrishnan Padmanabhan, Ph.D., Georgetown University (GU), Washington D.C.
# Zika Virus causes congenital defects, including microcephaly and is associated with Guillain-Barre syndrome, eningoencephalitis and myelitis in infected adult. […] Using a target-based approach, we hope to establish a screening paradigm to uncover novel, cell-active NS2B-NS3 protease (Zika Virus) specific inhibitors from NCATS' collection of small molecules using qHTS.
# Four assay panel was created to identify potential Zika Virus inhibitors. Namely, (1) GU unlinked NS2B-NS3 AMC tagged protease qHTS, (2) GU unlinked NS2B-NS3 Rhodamine tagged protease qHTS, (3) NINDS linked NS2B-NS3 AMC tagged protease qHTS, (4) NINDS linked NS2B-NS3 Rhodamine tagged protease qHTS. Active compounds were re-acquired and re-screened to confirm inhibition. Inhibitors were further screened against various confirmatory and counterscreens in dose response format.
# Early Translation Branch (ETB)
# National Center for Advancing Translational Sciences (NCATS), Rockville, MD
# National Institute of Health (NIH), Bethesda, Maryland
# Padmanabhan lab provided the NS2B hydrophilic domain and NS3 protease domain in a noncovalent complex used for the unlinked assay. Control compound aprotinin is obtained from Thermo Scientific (#78432; Waltham, Massachusetts). Rhodamine110 substrate ([N-Cbz]-Nle-Lys-Arg-Arg-Rhod110-Arg-Arg-Lys-Nle-[N-Cbz]) was purchased from either Genscript or Bachem.
# 1536-well Protease (Rhodamine110 Substrate) Assay:
# Briefly, 3 microL of enzyme (25 nM final concentration), in assay buffer (10 mM Tris-HCl pH 8.0 with 0.01% Tween 20) were dispensed into a 1,536-well solid-bottom black plate (Greiner Bio One, Monroe, NC). Twenty-three nL of compounds (final concentration range 7.28 nM to 114 microM) or control Aprotinin (final concentration range 3.47 nM to 114 microM) were transferred via Wako Pin-tool (Wako Automation, Richmond, VA). Samples were incubated (room temperature, protected from light) for 15 minutes followed by a 1 microL Rhodamine110 substrate addition (1.5 microM final concentration). Plates were then immediately read on a ViewLux High-throughput CCD imager (PerkinElmer, Waltham, MA) equipped with FITC fluorescence optics (480(20) nm excitation, 540(25) nm emission), then incubated (room temperature, protected from light) for 15 minutes (~15% conversion). The change in fluorescence intensity over the 15-minute reaction period was normalized against no-inhibitor and no-enzyme controls and the resulting percent inhibition data were fitted to a 4-parameter Hill equation. Aprotinin was used as intraplate control.
# [4] = test system: Zika virus NS2B-NS3 protease (linked construct); test: Primary screen NINDS Rhodamine qHTS for Zika virus inhibitors (AID 1347160); note: nearly all actives have a fitted effect of over 55% in size; note: potency is the fitted concentration of half-maximal effect
# In short: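 Purified NS2B-NS3 protease with the NS2B hydrophilic domain joined by a flexible linker (25 nM) in 10 mM Tris-HCl pH 8.0, 0.01% Tween 20, preincubated 15 min at RT with compound; Rhodamine110 peptide substrate 1.5 µM; fluorescence change over 15 min; 4-parameter Hill fit.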
# [5] = test system: Zika virus NS2B-NS3 protease (linked construct); test: Confirmatory screen NINDS AMC qHTS for Zika virus inhibitors (AID 1347152); note: potency is the fitted concentration of half-maximal effect; nearly all actives have a fitted effect of over 70% in size
# In short: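 Linked NS2B-NS3 1 nM, Tris pH 8.0/0.01% Tween 20; cpd 15 min RT dark; + Nle-KRR-AMC 10 µM (Km 18.3 µM); read 0 and 15 min, 340/450 nm; %inh vs controls, 4-param Hill.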
# [6] = test system: Zika virus NS2B-NS3 protease (unlinked complex); test: Confirmatory screen GU AMC qHTS for Zika virus inhibitors (AID 1347153);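 note: enzyme at 25 nM with substrate at 10 µM below its Km of 18.3 µM; potency is the fitted concentration of half-maximal effect; nearly all actives have a fitted effect of over 70% in size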
# In short: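 Unlinked NS2B-NS3 complex (25 nM) in 10 mM Tris-HCl pH 8.0, 0.01% Tween 20 preincubated 15 min with compound, then 10 microM Bz-Nle-KRR-AMC (Km 18.3 µM). Fluorescence change over 15 min, normalized, Hill-fitted.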
# [7] = Confirmatory screen GU Rhodamine qHTS for Zika virus inhibitors qHTS (AID 1347157); conditions: purified enzyme assay, Rhodamine110 substrate fluorescence, 15 min; note: potency is the fitted concentration of half-maximal effect; nearly all actives have a fitted effect of over 70% in size
# In short: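 Enzyme 25 nM in Tris-HCl pH 8.0 + 0.01% Tween 20; compounds up to 114 microM, 15 min RT dark; + Rhod110 substrate 1.5 microM; read t0 and 15 min; delta fluorescence → % inhibition → 4-parameter Hill fit.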
# [8] = ZIKV-mCherry secondary qHTS for Zika virus inhibitors (AID 1347158); note: top concentration of the series differs between compounds
# In short: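 Vero cells, 5,000/well, plated overnight at 37 °C, then compound added and infected with recombinant ZIKV-mCherry at MOI 1 for 48-72 h. PFA-fixed, Hoechst nuclear stain, high-content imaging; cells with mCherry intensity above 450 RFU scored infected, reported as percent infection.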
# [9] = Confirmatory screen NINDS Rhodamine qHTS for Zika virus inhibitors (AID 1347161); note: nearly all actives have a fitted effect of over 60% in size; note: potency is the fitted concentration of half-maximal effect
# In short: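 qHTS dose-response: 25 nM linked protease, pH 8.0 Tris/Tween buffer, cpd titration, 15 min RT preinc, 1.5 microM Rhod110 peptide, 15 min reaction (~15% conversion), Ex480/Em540; 4-parameter Hill fit.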
compound,measurement,setting,value
CCN(CC)CCOC(=O)C(O)(c1ccccc1)c1ccccc1,Potency,[1],inactive
C[C@]12C/C(=C/O)C(=O)C[C@@H]1CC[C@@H]1[C@@H]2CC[C@@]2(C)[C@H]1CC[C@]2(C)O,Potency,[1],inactive
CC1OC(C)OC(C)O1 (stereo not given),Potency,[1],inactive
C=C1CC[C@@]2(O)[C@H]3Cc4ccc(O)c5c4[C@@]2(CCN3CC2CC2)[C@H]1O5,Potency,[1],inactive
COC[C@H]1OC(=O)c2coc3c2[C@@]1(C)C1=C(C3=O)C2CCC(=O)[C@@]2(C)C[C@H]1OC(C)=O (stereo not given in full),Potency,[2],inactive
same,Potency,[1],inactive
same,Potency,[3],inactive
same,Potency,[4],inactive
O=C(O)C(=O)c1cn(Cc2ccccc2)c2ccc(-c3ccc(OC(F)(F)F)cc3)cc12,Potency,[5],7.84 µM (active)
same,Potency,[6],9.61 µM (active)
same,Potency,[1],6.07 µM (active)
same,Potency,[7],1.24 µM (active) and 1.56 µM (active)
same,outcome,[8],inactive
same,Potency,[3],1.58 µM (active)
same,Potency,[4],2.51 µM (active)
same,Potency,[9],1.24 µM (active) and 1.75 µM (active)
COC[C@@H](NC(C)=O)C(=O)NCc1ccccc1,Potency,[1],inactive
CCCN1CCC[C@@H]2Cc3nc(N)ncc3C[C@H]21,Potency,[1],inactive
C=C(C)[C@H]1Cc2c(ccc3c2O[C@@H]2COc4cc(OC)c(OC)cc4[C@@H]2C3=O)O1,Potency,[1],inactive
N[C@@H](Cc1ccc(N(CCCl)CCCl)cc1)C(=O)O,Potency,[1],inactive
Oc1cccc2cccnc12,Potency,[1],inactive
Cn1cc(C2=C(c3cn(C4CCN(Cc5ccccn5)CC4)c4ccccc34)C(=O)NC2=O)c2ccccc21,Potency,[1],inactive
Clc1ccc(CCC(Cn2ccnc2)Sc2c(Cl)cccc2Cl)cc1 (stereo not given),Potency,[1],inactive
CC(=O)Nc1cc([As](=O)(O)O)ccc1O,Potency,[1],inactive
FC(F)(F)c1cccc(C2=CCN(CCc3ccc4ccccc4c3)CC2)c1,Potency,[1],inactive
Oc1ccccc1-c1ccccc1,Potency,[1],inactive
CN(C)CCN(C)CCc1ccc(Cl)c(Cl)c1,Potency,[1],inactive
CC1=C2C[C@@H]3[C@@H](CC=C4C[C@@H](O)CC[C@@]43C)[C@@H]2CC[C@]12O[C@H]1C[C@H](C)CN[C@H]1[C@H]2C,Potency,[1],inactive
COc1ccc(C(=O)c2c(C)n(CCN3CCOCC3)c3ccccc23)cc1,Potency,[1],inactive
Clc1cccc(N2CCNCC2)c1,Potency,[1],inactive
CNC(=O)N1N=C(c2ccc(N)cc2)c2cc3c(cc2CC1C)OCO3 (stereo not given),Potency,[3],inactive
same,Potency,[4],inactive
CNC(=O)c1ccc(N2C(=S)N(c3ccc(C#N)c(C(F)(F)F)c3)C(=O)C23CCC3)cc1F,Potency,[3],inactive
same,Potency,[4],inactive
CN(C)[C@@H]1C(=O)C(C(N)=O)=C(O)[C@@]2(O)C(=O)C3=C(O)c4c(O)cccc4[C@@](C)(O)[C@H]3C[C@@H]12,Potency,[9],inactive
